From PubChem BioAssay
BAZ2B inh – blocks human BAZ2B. Q9UIF8. AlphaScreen BAZ2B-H3K14Ac peptide displacement. Potency, µM (top dose mostly 114 µM), without a hit: at the top dose activity change, negative = inhibition, hits mostly inhibitors. actives 4.4% (n = 360,000). AID 504333; note: % is set by controls: 0 for no effect and ±100 for the full control effect; nearly all actives have a fitted effect of over 60% in size
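In this displacement format the biotinylated H3(5-23) peptide acetylated at Lys14 serves as ligand at 50 nM, with BAZ2B at 50 nM in PBS pH 7.4 containing 0.01% Tween-20. Donor and acceptor beads are 10 ug/mL final.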
VDR inh – inhibitors of human vitamin D receptor. P11473. VDR-SRC2-3 peptide fluorescence polarization, 2 h. Potency, µM, without a hit: max response, negative = inhibition, hits mostly inhibitors. actives 0.93% (n = 400,000). AID 504847; note: % is set by controls: 0 for no effect and ±100 for the full control effect
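VDR–SRC2-3 interaction, FP format. Cmpds 23 nl via pintool, brief spin, 2 h ambient incubation.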
G9a inh – blocks human histone lysine methyltransferase G9a; AID 504332; actives 8.8% (n = 350,000); G9a H3K9 monomethylation, AlphaScreen, 2 h; Potency, µM (highest dose often 102 µM), for inactives: at the top dose activity, negative = inhibition, hits mostly inhibitors; Q96KQ7; note: % is set by controls: 0 for no effect and ±100 for the full control effect; nearly all actives have a fitted effect of over 75% in size
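G9a (20 nM) was preincubated 15 min with compound, then reacted 2 h at room temperature with 500 nM biotin-H3K9 peptide and 20 µM SAM. Monomethyl-H3K9 detected by AlphaScreen using anti-H3K9me1 antibody.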
JMJD2A Tudor inh – inhibitors of human JMJD2A Tudor domain; O75164; Potency, µM (doses to about 114 µM), for inactives: at the top dose activity change, negative = inhibition, hits mostly inhibitors; AlphaScreen JMJD2A-Tudor / H3K4me3 peptide binding; actives 4.4% (n = 390,000); AID 504339; note: % is set by controls: 0 for no effect and ±100 for the full control effect; nearly all actives have a fitted effect of over 50% in size
PLK1 PBD block – blocks phosphopeptide binding to human PLK1 polo-box domain | Potency, µM, without a hit: max response, negative = inhibition, hits mostly inhibitors | Plk1 PBD binding of FITC phosphopeptide, fluorescence polarization | P53350 | AID 720504 | actives 2.8% (n = 360,000); note: series mostly up to about 57 µM; % is set by controls: 0 for no effect and ±100 for the full control effect; nearly all actives have a fitted effect of over 65% in size
HP1b chromo inh – blocks HP1-beta chromodomain binding to methylated histone tails | AID 540317 | actives 0.56% (n = 390,000) | P83916 | AlphaScreen HP1-beta / biotin-H3K9me3 peptide binding | Potency, µM (highest dose often 114 µM), inactives show at the top dose activity change, negative = inhibition, most hits filed as inhibitors; note: nearly all actives have a fitted effect of over 70% in size
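AlphaScreen: HP1-beta (50 nM) preformed 30 min with biotin-H3(1-18)K9me3 peptide (50 nM) in PBS pH 7.4, 0.01% Tween-20. Compound added for 30 min at RT, then streptavidin donor/nickel chelate acceptor beads (10 ug/mL) for 30 min.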
Active calls of the source: *; ? = inconclusive; / = no result shown; [ ] = remark or other dose. A selection: hits, their analogues and other compounds. The true share with any hit is near 11%. Calls come from the whole dose curve; as a rule, active = well fitted curve in the direction sought with a large enough effect; inconclusive = small, poorly fitted or top-dose-only effect, or another doubt; inactive = no such curve, though single readings can be large; an effect the other way counts as inactive or inconclusive. Potency is the fitted concentration of half-maximal effect.

SMILES	BAZ2B inh	VDR inh	G9a inh	JMJD2A Tudor inh	PLK1 PBD block	HP1b chromo inh
CN(CCOc1ccc(C=C2C(=O)NC(=O)NC2=O)cc1)c1ccccn1	-23%	?	45µM*	?	3µM*	20%
O=[N+]([O-])NC1=NCN(Cc2ccco2)CN1Cc1ccco1	-10%	?	-27%[59 µM]	?	27µM*	?
Oc1ccccc1CN(CCc1ccccc1)Cc1ccccc1	?	-14%	-10%[0.501 µM]	45µM*	6%	-20%
NC(=O)O	/	9%	/	/	/	/
CCC(=O)Nc1cccc(-c2nnc(SCC(=O)NCc3ccco3)n2C)c1	-1%	-19%	50µM*	-10%	-7%	24%
O=c1[nH]c(=O)n(CC2CCCO2)c(O)c1/C=C1\C=Nc2ccccc21 (centres undefined)	-29%	9%	1.3µM*	-26%	27µM*	31%
CN(C)[C@@H]1C(=O)C(C(N)=O)=C(O)[C@@]2(O)C(=O)C3=C(O)c4c(O)ccc(Cl)c4[C@@](C)(O)C3C[C@@H]12 (some centres undefined)	45µM*	-10%	50µM*	11µM*	-14%	31%
O=c1[nH]c(=O)n(CCC2=CCCCC2)c(O)c1/C=N/Nc1cccc2ccccc12	?	?	1.8µM*	-10%[11.4 µM]	34µM*	32µM*
CCCCCNc1c(C(=O)OCC)c(=O)[nH]c2ccccc12	9%	-18%	2%[59 µM]	56µM*	27µM*	-14%
Cc1ccc(-n2c(/C=C/c3cccc4ccccc34)nc3ccccc3c2=O)cc1	12%	1%	20%[59 µM]	6%	/	23%
N[C@@]1(C(=O)O)CC[C@H](C(=O)O)C1	/	9%	/	/	/	/
CCOP(=O)(OCC)/C(=N/OC(=O)c1ccccc1C)C(N)=O	3%	0%	-14%[59 µM]	-9%	?	47%
CN(C)c1ccc(CN2CCc3nc(N4CCN(c5ccccn5)CC4)ncc3C2)cc1	25µM*	14%	?	35µM*	/	28µM*
CN(C)CCN(C)CCc1ccc(Cl)c(Cl)c1	/	-2%	-2%[59 µM]	/	/	/
O=C(COc1ccccc1)N1CCN(C2CCCC2)CC1	-106%	-1%	10µM*	7.9µM*	3%	-55%
CN(C)C(=O)Oc1cccc([N+](C)(C)C)c1	-17%	-10%	-8%[59 µM]	5%	-1%	51%
CCOc1ccc(CN(CCc2ccc3c(c2)OCO3)Cc2ccc(OC)c(Br)c2)cc1	?	-9%	?	7.1µM*	/	?
O=C(CSc1ccc(-c2ccco2)nn1)Nc1ccccc1	-15%	-5%	20µM*	-25%	-25%	2%
COc1ccc(CCNC(=O)CCn2c(=O)c3ccccc3n(Cc3ccc(Cl)cc3)c2=O)cc1OC	9%	5%	5%[59 µM]	1%	/	58%
CN(C)S(=O)(=O)c1cccc(C(=O)N2CCC(C(=O)O)(c3ccccc3)CC2)c1	2%	-6%	-19%	-15%	-17%	50%
CN1C2CC(OC(=O)C(CO)c3ccccc3)CC1C(O)C2 (centres undefined)	/	9%	-38%[2.33 µM]	/	/	/
COc1cc(C=C2C(=O)NC(=O)NC2=O)ccc1O	-8%	-19%	-11%[12.7 µM]	-9%	21µM*	38%
Cc1ccccc1-n1c(O)c(/C=C2/C(c3ccccc3)=Nc3ccccc32)c(=O)[nH]c1=O	?	89µM*	?	?	6.7µM*	?
COC(=O)c1ccc(CN2CCN(Cc3ccccc3)CC2)cc1	-10%	21%	-6%[59 µM]	79µM*	-4%	4%
C=CCn1c(O)c(C(CC)=NCc2cccnc2)c(=O)[nH]c1=O	-3%	4%	-30%	44%	-6%	38%
SMILES	BAZ2B inh	VDR inh	G9a inh	JMJD2A Tudor inh	PLK1 PBD block	HP1b chromo inh
O=[N+]([O-])c1ccc(N2CCCCC2)c2ncccc12	?	1%	?	?	-11%	?
O=C(O)CCCC[C@H]1SC[C@H]2NC(=O)N[C@@H]21	/	-3%	0.4µM*	/	/	/
O=c1[nH]c(=O)n(CCC2=CCCCC2)c(O)c1C=NC1CCN(Cc2ccccc2)CC1	0%	14%	18%	-7%	-2%	23%
CC1CC2CCC(O2)C(C)C(=O)OC(C)CC2CCC(O2)C(C)C(=O)OC(C)CC2CCC(O2)C(C)C(=O)OC(C)CC2CCC(O2)C(C)C(=O)O1 (centres undefined)	/	10%	/	/	/	/
NC(=O)c1sc2nc3c(c(-c4cccs4)c2c1N)CCCC3	-26%	/	22µM*	/	/	/
CCc1ccc(CNCCc2c[nH]c3ccccc23)cc1	2%[0.457 µM]	-3%	?	35µM*	1%	?
CCN1C(=O)C(=C2C=C(C)OC(C)=C2)C(=O)N(CC)C1=S	-25%	12%	-17%	-8%	0%	22%
O=C(NCc1c(-n2cccc2)sc2c1CCCC2)Nc1cccc(C(F)(F)F)c1	-18%	21%	-36%[59 µM]	-8%	/	51%
CCOP(=O)(Cc1cc(C(C)=O)c(C)o1)OCC	-15%	?	8.9µM*	-23%	?	18%
COc1ccccc1OCC#CCN1CCOCC1	28µM*	-10%	4µM*	?	-2%	71µM*
CCC1CCCCN1CC(=O)c1ccc(OC(F)F)cc1 (centres undefined)	1%	1%	14µM*	-1%	3%	53%
CCc1ccccc1N1C(=O)/C(=C/c2ccc(N3CCN(C)CC3)o2)C(=O)NC1=S	?	-5%	?	56µM*	85%	?
COc1ccccc1OCC(=O)N1CCCC(N2CCN(c3ccc(F)cc3)CC2)C1 (centres undefined)	-17%	-7%	-12%	-10%	2%	9%
Cc1cc(C=C2C(=O)NC(=O)NC2=O)c(C)n1-c1ccc2c(c1)OCO2	-26%	5%	?	-35%	1%	36%
